This is a sample that favours compounds with a hit; in the whole collection about 4.1% have one here.
Mtb FBA inh: inhibitors of M. tuberculosis fructose-bisphosphate aldolase. inhibition, % at 1 µM. purified M. tuberculosis FBA, fluorescence read-out. AID 588726. P9WQA3. actives 2.3% (n = 360,000)
GDH-TPI counter-1: GDH-TPI coupled enzyme inhibition counter-screen | GDH-TPI coupled enzyme counterscreen, NADH absorbance | inhibition, % at 4.8 µM | actives 1.2% (n = 360,000); in the data active means inhibition above about 30%
RecA intein inh: blocks M. tuberculosis RecA intein splicing; P9WHJ3; cell-free RecA intein splicing, fluorescence; inhibition, % (concentration not given with the values); actives 0.75% (n = 290,000); AID 2221; in the data active means inhibition above about 30%
UGM FP inh: Mtb UDP-galactopyranose mutase inhibition | P9WIQ1 | purified UGM, fluorescence polarization probe displacement | inhibition, % at 10 µM | actives 0.06% (n = 320,000) | AID 504406; in the data active means inhibition above about 10%, passing the limit was not always enough
Vc quorum ag: quorum light induction in luxS cqsA deficient V. cholerae. activation, % at 18.7 µM. AID 588436. V. cholerae BH1578 lux reporter, luminescence, 6 h. actives 0.16% (n = 350,000); in the data active means activation mostly above about 9.7%, no sharp cut-off
Rv3671c inh: Rv3671c (M. tuberculosis) protease inhibition | inhibition, % at 5.96 µM | P9WHR9 | AID 2606 | actives 0.048% (n = 320,000); in the data active means inhibition above about 38%;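 further: extracellular domain of Rv3671c used as enzyme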
Target sequence (P9WHR9 whole entry, looked up, the tested form may be a part): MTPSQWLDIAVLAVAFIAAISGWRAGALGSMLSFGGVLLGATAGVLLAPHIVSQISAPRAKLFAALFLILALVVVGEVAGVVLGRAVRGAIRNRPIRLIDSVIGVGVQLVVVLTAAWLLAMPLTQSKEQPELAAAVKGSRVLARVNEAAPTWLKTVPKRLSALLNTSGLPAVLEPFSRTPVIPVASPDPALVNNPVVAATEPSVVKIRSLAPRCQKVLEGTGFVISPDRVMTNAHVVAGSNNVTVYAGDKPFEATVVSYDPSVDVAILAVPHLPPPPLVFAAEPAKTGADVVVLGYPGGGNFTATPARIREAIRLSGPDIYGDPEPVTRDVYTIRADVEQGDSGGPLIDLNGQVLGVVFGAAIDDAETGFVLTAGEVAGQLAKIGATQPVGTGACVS
Mtb FBA confirm: confirmation of M. tuberculosis fructose-bisphosphate aldolase inhibitors; shares compounds with Mtb FBA inh; purified M. tuberculosis FBA, fluorescence read-out; inhibition, % at 1 µM; actives 78% (n = 5,600); AID 651616
GDH-TPI counter-2: counter-screen for M. tuberculosis FBA inhibitors: GDH-TPI coupled enzyme inhibition; shares compounds with Mtb FBA inh; GDH-TPI coupled enzyme counterscreen, fluorescence; inhibition, % at 1 µM; actives 81% (n = 5,600); in the data active means inhibition above about 10%
Large screens that a line does not name were inactive (follow-up assays come after a bar, where shown). Unless noted, no stated cut-off is given here; in the data, active means inhibition above about 27%; inactive means the rest.

Cc1cc2nnc(SC(C)C)n2c2ccccc12	Mtb FBA inh 28.2 | Mtb FBA confirm 129.9 | GDH-TPI counter-2 102.8
Cc1ccc(C(=O)OCC(=O)NCc2cccc(Cl)c2)cc1S(=O)(=O)N1CCCCC1	none (no result: RecA intein inh, UGM FP inh, Rv3671c inh)
Cc1ccc(CC(=O)N2CCN(C(=O)C3CCCO3)CC2)cc1 (stereo unspecified)	none
CC(OC(=O)c1cc(S(=O)(=O)N2CCOCC2)ccc1F)C(=O)NC1CCCCC1C (stereo unspecified)	Mtb FBA inh 30 | Mtb FBA confirm 35 | GDH-TPI counter-2 27
NC(=O)Cn1c(S(=O)(=O)Cc2ccccc2)nc2ccccc21	none
Cn1c(=O)c(-c2ccccc2N)nc2ccccc21	none
CC(=O)c1sc(Nc2nc3ccc(F)cc3s2)nc1C	Mtb FBA inh 27 | Mtb FBA confirm active | GDH-TPI counter-2 161
CCC(=O)N(CCC(c1ccc(C)cc1)c1ccco1)Cc1ccco1 (stereo unspecified)	none
CC(NC(=O)C1CCN(CCOc2ccc(Cl)cc2)CC1)c1cccc2ccccc12 (stereo unspecified)	none (no result: RecA intein inh, UGM FP inh, Rv3671c inh)
CC(Nc1cccc2ccccc12)C(=O)N/N=C/c1ccc([N+](=O)[O-])cc1 (stereo unspecified)	none
Cc1cccn2c(=O)c3cc(C(=O)NC4CCCCC4)c(=N)n(Cc4ccc(F)cc4)c3nc12	Mtb FBA inh 30.8 | Mtb FBA confirm active | GDH-TPI counter-2 active
Cc1cc(Nc2ccc(F)cc2)c2ccccc2n1	none (no result: RecA intein inh, UGM FP inh, Rv3671c inh)
O=C(COC(=O)c1ccccc1NCc1ccco1)Nc1ccc2c(c1)OCO2	Mtb FBA inh 45.2 | Mtb FBA confirm 64.0 | GDH-TPI counter-2 49.7
CCOC(=O)c1cc(-c2cc3ccccc3o2)nc2c1c(=O)[nH]c(=O)n2CCOC	Mtb FBA inh 45.8 | Mtb FBA confirm inactive | GDH-TPI counter-2 inactive
COc1ccccc1NC(=O)COC(=O)CCc1ccc(S(=O)(=O)N2CCOCC2)cc1	Mtb FBA inh 31 (no result: RecA intein inh) | Mtb FBA confirm 162 | GDH-TPI counter-2 134
Cn1c2ccccc2c(=O)c2ccc(Cl)cc21	Mtb FBA inh 106 (no result: RecA intein inh, UGM FP inh, Rv3671c inh) | Mtb FBA confirm 64 | GDH-TPI counter-2 44
CCOc1cc(-c2nc3c(C)cccn3c2NCC2CCCO2)ccc1O (stereo unspecified)	Mtb FBA inh 84 | Mtb FBA confirm 131 | GDH-TPI counter-2 108
COc1cc(/C=C2/C(=N)N3N=C(CC(=O)N4CCOCC4)SC3=NC2=O)ccc1OC(C)c1ccccc1 (stereo unspecified)	none
Cc1cc(-n2c(C)cc(C(=O)COc3ccc4ccc(=O)oc4c3)c2C)no1	Mtb FBA inh 28.3 | Mtb FBA confirm 59.8 | GDH-TPI counter-2 59.1
CNC(=O)c1cc(NC(=O)N(CCC#N)CCN(C(=O)NC(Cc2ccccc2)C(=O)NC(CC(C)C)C(=O)NC)c2ccccc2)ccc1OC (stereo unspecified)	none (no result: RecA intein inh, UGM FP inh, Rv3671c inh)
Cc1c(/C=N/NC(=O)c2cccnc2)c2ccccn2c1C(=O)c1ccc(F)cc1	none (no result: Mtb FBA inh, GDH-TPI counter-1, Vc quorum ag)
CCCc1nc2oc3c(NCC(C)O)ncnc3c2c2c1CCCC2 (stereo unspecified)	Mtb FBA inh 36.1 | Mtb FBA confirm 68.0 | GDH-TPI counter-2 45.0
CC(=O)NN1C(=O)c2ccccc2NC1c1cccnc1 (stereo unspecified)	Mtb FBA inh 30.2 | Mtb FBA confirm 77.0 | GDH-TPI counter-2 72.2
CN(C)c1ccc2c(O)cc(=O)n(C)c2c1	Mtb FBA inh 37 | Mtb FBA confirm 29 | GDH-TPI counter-2 25
O=C(Nc1ccc(S(=O)(=O)NC2=NCCCCC2)cc1)c1ccco1	none
COc1ccc(CCn2c(=S)[nH]c3ccc(N4CCOCC4)cc3c2=O)cc1OC	none
Cc1c(C(=O)O)oc2c3c(ccc12)OCCO3	Mtb FBA inh 59.8 | Mtb FBA confirm 98.7 | GDH-TPI counter-2 87.0
c1ccc2c(N3CCOCC3)nc(N3CCOCC3)nc2c1	Mtb FBA inh 110.1 | Mtb FBA confirm active | GDH-TPI counter-2 163.1
COc1ccccc1N1C(=O)c2ccccc2NC1c1cc(OC)c(OC)c(OC)c1 (stereo unspecified)	Mtb FBA inh 55.0 | Mtb FBA confirm 96.1 | GDH-TPI counter-2 64.7
